# Source: PubChem BioAssay AID504770 (ICCB-Longwood Screening Facility, Harvard Medical School, 2011)
# Screen size: about 130,000 compounds; about 350 (0.27%) were called active. No stated cut-off is given here; in the data, active means z-score below about -2 (passing the limit was not always enough); inactive means the rest. The sample as a whole holds a higher share of actives than the screen did.
# Assay: PubChem AID 504770
# Conditions: E. coli YBA685 rctB-dependent plasmid, OD600 growth, 3 h; hits give low values
row,SMILES,z-score
1,CS(=O)(=O)N1CCN=C1SCc1cccnc1,-0.85 (inactive)
2,COc1ccc(NS(=O)(=O)N(C)C)cn1,0.3 (inactive)
3,Cc1ccccc1C(=O)Nc1ccccc1N1CCN(C)CC1,0.25 (inactive)
4,Cc1nnsc1C(=O)NC(=O)c1ccccc1O,0.45 (inactive)
5,COC(=O)c1cc2occc2n1Cc1ccc(C)cc1,0.3 (inactive)
6,Cc1cc(C(=O)OCC(=O)N2C(C)CCCC2C)c2ccccc2n1 (stereo not drawn),0.05 (inactive)
7,Cc1ccc(NC(=O)c2ccc3nc(N4CCOCC4)sc3c2)cc1,-1.3 (inactive)
8,Cc1ccc(Cn2c(=O)c3ccccc3n3c(SCC4CCCO4)nnc23)cc1 (stereo not drawn),-0.7 (inactive)
9,S=C1SCN(CCN2CCOCC2)CN1Cc1ccccc1,-2.95 (active)
10,CC1CCCC(C)N1C(=O)COC(=O)c1ccccc1I (stereo not drawn),1.25 (inactive)
11,O=C1CC2(CCN(C(=O)Cc3ccccc3)CC2)Oc2ccccc21,2.85 (inactive)
12,Cc1nc(N)nc(CSc2ccc(Cl)cc2)n1,1.4 (inactive)
13,O=C1CCC(C2CCC(=O)CC2)CC1,-0.55 (inactive)
14,CCCOc1ccc(C2C3=C(CCCC3=O)OC3=C2C(=O)CCC3)cc1,-0.45 (inactive)
15,CCN1CCN(c2ccc(NC(=O)[C@H](Cc3ccccc3)N3Cc4ccccc4C3=O)cc2)CC1,1.2 (inactive)
16,CCC1(C)NC(=O)N(NC(=O)c2ccc(S(=O)(=O)N3CCCC3)cc2)C1=O (stereo not drawn),0.95 (inactive)
17,C=CCNc1nc(OC)nc(OC)n1,0.15 (inactive)
18,COc1cc(CNc2ccc3[nH]c(=O)[nH]c3c2)ccc1OCC(N)=O,1.6 (inactive)
19,O=C(OCC(=O)N1CCCC1)c1ccccc1OCc1ccccc1Cl,0.2 (inactive)
20,O=c1cc(O)nc2ccccn12,1.45 (inactive)
21,CCOC(=O)c1ccc(-c2cc(=O)c3ccccc3o2)cc1,-0.3 (inactive)
22,Cc1c(Sc2nc3ccccc3s2)c(=O)[nH]c2cc3c(cc12)OCO3,1 (inactive)
23,CC1Cc2cc(S(=O)(=O)NCCC(=O)Nc3ccc(F)cc3F)ccc2N1C(=O)C1CC1 (stereo not drawn),-0.8 (inactive)
24,Cc1ccccc1C(=O)N(CC#N)CC#N,-0.6 (inactive)
25,O=C(NC1CCCC1)c1cc(-c2ccc(Br)cc2)on1,-2.5 (active)
26,CCOc1ncccc1C(=O)OCC(=O)N1C(C)CCCC1C (stereo not drawn),-5.9 (active)
27,Cc1onc(-c2c(Cl)cccc2Cl)c1/C=N/O,-0.4 (inactive)
28,CN(C)[C@@H]1C(=O)C(C(N)=O)=C(O)[C@@]2(O)C(=O)C3=C(O)c4c(O)ccc(Cl)c4[C@@H](O)[C@H]3C[C@@H]12,-2.25 (active)
